Test results published in ChEMBL document CHEMBL3433997, “St. Jude Leishmania screening dataset” (2016).

Assays:
Type in all cases: functional
[1] = molecular target: Solute carrier family 2, facilitated glucose transporter member 1 (Homo sapiens) (UniProt P11166); experiment: ST_JUDE_LEISH: Cytotoxicity at 2uM final concentration against transgenic Leishmania Mexicana promastigotes LmGLUT1 that are glucose transport deficient and complemented with the human glucose transporter GLUT1. Activity is measured by DNA content using SYBR green in vitro
[2] = molecular target: Hexose transporter 1 (Plasmodium falciparum) (UniProt O97467); experiment: ST_JUDE_LEISH: Cytotoxicity at 2uM final concentration against transgenic Leishmania Mexicana promastigotes LmPfHT that are glucose transport deficient and complemented with the Plasmodium falciparum hexose transporter. Activity is measured by DNA content using SYBR green in vitro
[3] = molecular target: Glucose transporter (Leishmania mexicana) (UniProt O61059); experiment: ST_JUDE_LEISH: Cytotoxicity at 2uM final concentration against transgenic Leishmania Mexicana promastigotes LmGT2 that are glucose transport deficient and complemented with the L. Mexicana glucose transporter 2. Activity is measured by DNA content using SYBR green in vitro

Chain of Solute carrier family 2, facilitated glucose transporter member 1 (Homo sapiens) (P11166 whole entry): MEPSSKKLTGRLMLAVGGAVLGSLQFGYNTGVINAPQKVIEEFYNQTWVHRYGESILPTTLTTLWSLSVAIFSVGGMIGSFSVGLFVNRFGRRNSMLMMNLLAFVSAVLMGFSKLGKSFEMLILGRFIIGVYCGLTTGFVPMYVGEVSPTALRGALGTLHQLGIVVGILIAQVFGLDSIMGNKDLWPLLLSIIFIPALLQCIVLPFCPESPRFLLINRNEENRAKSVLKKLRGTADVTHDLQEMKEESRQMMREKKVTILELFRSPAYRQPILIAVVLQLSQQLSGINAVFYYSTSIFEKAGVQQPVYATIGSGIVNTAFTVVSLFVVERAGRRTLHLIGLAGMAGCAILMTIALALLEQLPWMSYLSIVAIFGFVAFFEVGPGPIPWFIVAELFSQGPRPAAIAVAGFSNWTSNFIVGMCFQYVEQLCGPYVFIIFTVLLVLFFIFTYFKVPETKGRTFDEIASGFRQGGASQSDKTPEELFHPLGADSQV

| Structure (SMILES) | inhibition [1] [%] | inhibition [2] [%] | inhibition [3] [%] |
| --- | --- | --- | --- |
| CCCc1cc(Cc2cnc(N)nc2N)cc(CCC)c1OCCCCC(=O)OC | 3.01 | 0.4 | 0.33 |
| CCN(CC)CCCNc1ncc2c(-c3ccc(NC(=O)Nc4cc(C(F)(F)F)ccc4F)cc3)nn(C)c2n1 | 4.51 | 4.18 | 4.62 |
| OC(CNCc1ccccc1OCc1ccccc1)c1cccc(Br)c1 (stereo unspecified) | 4.31 | 4.13 | 2.24 |
| O=C(/C=C/c1ccc(Cl)c(Cl)c1)NCCCCCN1CCC(C(=O)Nc2cccc(Cl)c2)CC1 | 2.86 | 1.97 | 2.09 |
| C=CC[C@H](C[C@H](O)[C@H](Cc1ccccc1)NC(=O)c1nn(-c2ccccc2)nc1C)C(=O)NC1CCCCC1 | 2.06 | 2.34 | 2.36 |
| Cn1c(NC(=O)C2CCC(CNC(=O)c3ccc(O)c(-c4ccc(Cl)c(Cl)c4)c3)CC2)nc2ccccc21 (stereo unspecified) | 0.88 | 0.39 | 0.36 |
| N#Cc1ccc(N2C[C@@H](OCc3ccccc3)C[C@H]2C(=O)NCCC(c2ccccc2)c2ccccc2)c2ccccc12 | 5.42 | 4.29 | 3.78 |
| CC1(C)NC(N)=NC(=N)N1OCCCc1cc(Cl)c(Cl)cc1Cl | 3.14 | 2.31 | 2.77 |
| O=C(C=Cc1cccc(F)c1)NC1CCC(CCN2CCc3ccc(-c4cnccn4)cc3CC2)CC1 (stereo unspecified) | 14.4 | 14.2 | 13.1 |
| OC(CNc1ccnc(Nc2ccc(Cl)cc2)n1)c1ccc(C(F)(F)F)cc1 (stereo unspecified) | 4.91 | 4.91 | 2.64 |
| Cn1ccnc1-c1nc2ccccn2c1NCC(=O)Nc1ccccc1N1CCCCC1 | -1.68 | -2.15 | 0.02 |
| COc1ccc(CNC(=N)Nc2nc(-c3ccc(OCCCn4ccnc4)cc3)cs2)cc1 | 10.6 | 7.44 | 2.73 |
| CC(C)(CN1CCCC1)CN(Cc1ccc(-c2ccc(C(F)(F)F)cc2)cc1)C(=O)Cn1c(CCc2cccc(F)c2F)nc(=O)c2ccccc21 | 10.3 | 8.05 | 8.96 |
| CCCCCN1CCCC1CNS(=O)(=O)c1ccc(C(=O)Nc2ccc(C(F)(F)F)cc2)cc1 (stereo unspecified) | 4.05 | 3.41 | 1.09 |
| CC(=O)Nc1nc(C)c(-c2csc(Nc3ccc(Cl)cc3)n2)s1 | -0.76 | -1.35 | -2.23 |
| O=C(O)c1cccc2c(-c3ccncc3)cccc12 | 0.79 | 1.26 | 1.31 |

| Structure (SMILES) | inhibition [1] [%] | inhibition [2] [%] | inhibition [3] [%] |
| --- | --- | --- | --- |
| COc1ccc2nc(SC(C)C(=O)c3c[nH]c4ccccc34)[nH]c2c1 (stereo unspecified) | 2.5 | 0.87 | 2.35 |
| COc1cccc(NC(=O)[C@H](C(C)C)n2c(=O)[nH]c3ccccc3c2=O)c1 | 1.34 | 0.97 | 5.04 |
| O=c1cc(NCCCN(Cc2ccccc2)Cc2ccccc2)[nH]c2ccccc12 | 0.48 | 4 | 5.36 |
| Cc1cc(N2CCC(NS(=O)(=O)c3cccc4cccnc34)CC2)nc(Nc2cccc(C#N)c2)n1 | 51.5 | 54.4 | 44.4 |
| CC1(C)N=C(N)N=C(N)N1c1ccc(Oc2ccccc2)cc1 | 1.59 | 1.71 | 2.8 |
| CN(C)CC1CCCN1Cc1ccccc1-c1cnn(C)c(=O)c1Oc1ccccc1F (stereo unspecified) | 2.45 | 1.75 | 0.1 |
| CC(C)(CNCc1ccc(OC(F)(F)F)cc1)c1nc(-c2ccc(Cl)c(O)c2)c(-c2ccncc2)[nH]1 | -0.48 | 0.11 | 6.94 |
| CC(C)(C)c1ccc(CNC(=O)/C=C/c2ccc(-c3nc4cc(C(C)(C)C)ccc4[nH]3)cc2)cc1 | 2.35 | 3.4 | 4.02 |
| CN(Cc1ccccc1)C1CCCN(c2cc(NC(=O)c3cccs3)ccn2)C1 (stereo unspecified) | 0.77 | -0.06 | 0.5 |
| N#Cc1ccccc1N1CCN(C2CCC(NC(=O)c3n[nH]c4cc(C(F)(F)F)ccc34)CC2)CC1 (stereo unspecified) | 2.94 | 1.88 | 0.43 |
| Fc1ccc2[nH]cc(CCNCc3ccc(-c4cccc(-c5nc6ccccc6[nH]5)c4)cc3)c2c1 | 4.9 | 4.54 | 3.56 |
| Cc1ccc(C(=O)NC2C(=O)NC2c2ccccc2)c(C)c1 (stereo unspecified) | 3.72 | 4.84 | 2.37 |
| C=CCN1CCC(N(Cc2cccc(Oc3ccccc3)c2)C(=O)C(c2ccccc2)c2ccccc2)CC1 | -1.05 | -2.14 | -2.94 |
| Cc1ccc(C)c(NC(=O)NCCNc2ccnc(Nc3ccc(F)cc3)n2)c1 | 17 | 13.1 | 6.47 |
| COc1ccc(C2CCN(CCCNC(=O)c3ccc(NC(=O)c4ccc(Cl)cc4)cc3)CC2)c(OC)c1 | 3.85 | 4.23 | 3.54 |
| O=C(/C=C/c1ccc(Cl)c(Cl)c1)NCCCCCN1CCCN(C(=O)Nc2cc(F)cc(F)c2)CC1 | 9.22 | 8.04 | 8.86 |
